The sample as a whole holds a higher share of hits than the screen did.
DT40 TDP1 CPT: DT40-hTDP1 cell growth loss with CPT | chicken DT40 Tdp1-/-;hTDP1 cells + 20 nM CPT, ATP luminescence, 48 h | Potency, µM (doses to about 46.2 µM), inactives show at the highest dose activity change, negative = growth inhibition, most hits filed as inhibitors | actives 12% (n = 420,000) | AID 686979; further: potency means the concentration at half of the fitted maximal effect; nearly all actives have a fitted effect of over 55% in size
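Cell growth measured by CellTiter-Glo luminescence after a minimum 48 h, 37 C compound exposure with 20 nM CPT in Tdp1-knockout DT40 cells stably expressing hTDP1, seeded 400/well; qHTS titration format.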
IL1B secr inh: inflammasome signaling inhibition, IL-1 beta readout. THP-1 LPS/ATP IL-1B secretion, AlphaLISA, 16 h; stronger effect = lower value. activity change, % at 57.5 µM. actives 4.7% (n = 360,000). AID 743279; in the data active means activity change below about -50%; inconclusive means mostly about -30% to -49%
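Secreted IL-1B measured by AlphaLISA bead assay after 16 h compound exposure of THP-1 cells; compounds (final up to 57.5 uM) added 1 h before LPS (250 ng/mL) and ATP (1.25 mM) stimulation; lower signal means less secretion.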
HT1080-NT tox: kills 2HG-producing HT-1080-NT fibrosarcoma cells; HT-1080-NT fibrosarcoma viability, CellTiter-Glo ATP luminescence, 48 h; Potency, µM (top dose mostly 46.1 µM), for the others: at the top dose activity, negative = less viability, usual class: cytotoxic; actives 1.6% (n = 360,000);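 further: NT is the 2HG producing partner of a matched IDH1 knockdown line; potency means the concentration at half of the fitted maximal effect; 0% = DMSO-treated cells and -100% = media-only wells without cells; nearly all actives have a fitted effect of over 55% in size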
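Luminescent CellTiter-Glo readout after 48 hours of compound exposure at 37 degrees C defined viability of HT-1080-NT cells. Activity was normalized to DMSO wells and cell-free media wells; concentration-response curves were fitted and assigned curve classes.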
DT40 TDP1 no CPT: qHTS for Inhibitors of human tyrosyl-DNA phosphodiesterase 1 (TDP1): qHTS in cells in absence of CPT | DT40 Tdp1-/- hTDP1 cells, no CPT, ATP luminescence, 48 h | Potency, µM (titrated, usually from 46.2 µM), without a hit: at the highest dose activity change, negative = growth inhibition, hits mostly inhibitors | actives 15% (n = 420,000) | AID 686978, 2013; further: potency means the concentration at half of the fitted maximal effect; nearly all actives have a fitted effect of over 55% in size
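Readout: luminescence from CellTiter-Glo after 30 min in the dark at RT. Cells: DT40 Tdp1-/- with stable hTDP1, 400/well. Exposure: compounds alone, ≥48 hr, 37 °C.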
HT1080 IDH1KD tx: toxicity to HT-1080 IDH1 knockdown cells (counter line); HT-1080 IDH1 knockdown viability, ATP luminescence, 48 h; actives 2% (n = 360,000); Potency, µM (titrated, usually from 46.1 µM), for inactives: at the top dose activity, negative = toxicity, most hits filed as cytotoxic; AID 686971;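 further: potency means the concentration at half of the fitted maximal effect; 0% = DMSO wells and -100% = cell-free medium wells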
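Using the IDH1-knockdown HT-1080 line run in the same batch and compound series as the NT line, viability after 48 h at 37 °C was determined by CellTiter-Glo luminescence and expressed as % activity.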
ALOX12 inh: inhibitors of human 12S-lipoxygenase ALOX12. P18054. purified 12hLO, xylenol orange hydroperoxide absorbance. Potency, µM (highest dose often 108 µM), for inactives: at the top dose activity change, negative = inhibition, hits mostly inhibitors. actives 1.1% (n = 580,000); further: potency means the concentration at half of the fitted maximal effect
Target sequence (P18054 whole entry, looked up): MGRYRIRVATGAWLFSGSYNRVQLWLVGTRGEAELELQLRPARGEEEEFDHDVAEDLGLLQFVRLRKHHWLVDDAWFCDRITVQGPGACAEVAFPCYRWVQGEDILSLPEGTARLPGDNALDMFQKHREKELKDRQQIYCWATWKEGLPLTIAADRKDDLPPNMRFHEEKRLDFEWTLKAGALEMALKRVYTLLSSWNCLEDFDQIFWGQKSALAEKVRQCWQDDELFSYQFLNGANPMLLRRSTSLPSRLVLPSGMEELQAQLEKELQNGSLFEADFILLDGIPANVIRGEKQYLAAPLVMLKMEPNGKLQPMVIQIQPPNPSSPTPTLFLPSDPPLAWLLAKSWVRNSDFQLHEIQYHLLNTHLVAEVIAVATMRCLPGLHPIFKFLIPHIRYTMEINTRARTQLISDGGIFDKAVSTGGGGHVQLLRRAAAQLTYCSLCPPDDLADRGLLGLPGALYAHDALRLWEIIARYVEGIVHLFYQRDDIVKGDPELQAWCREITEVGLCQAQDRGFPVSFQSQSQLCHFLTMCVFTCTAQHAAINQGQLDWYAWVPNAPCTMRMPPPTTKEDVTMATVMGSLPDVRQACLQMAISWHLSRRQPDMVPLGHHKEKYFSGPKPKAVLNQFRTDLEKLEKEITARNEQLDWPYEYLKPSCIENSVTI
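Hydroperoxide product was detected by ferrous iron/xylenol orange as the 573 to 405 nm absorbance ratio. Arachidonic acid at 40 uM (final) was turned over for 30 min at room temperature by 150 nM human 12hLO, pH 7.0 Hepes buffer, after 15 min compound preincubation.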
Active calls of the source: *; ? = inconclusive; nt = not tested or not shown; [ ] = remark or other dose. Unless noted, the call rests on the fitted dose curve; in most records, active means well fitted curve in the direction sought with a large enough effect; inconclusive means small, poorly fitted or top-dose-only effect, or another doubt; inactive means no such curve, though single readings can be large; an effect the other way counts as inactive or inconclusive. Unless noted, on the % scale 0 is the no-effect control and ±100 the full control effect.

SMILES	DT40 TDP1 CPT	IL1B secr inh	HT1080-NT tox	DT40 TDP1 no CPT	HT1080 IDH1KD tx	ALOX12 inh
COc1ccccc1C(=O)NC(=O)Nc1cccc(Cl)c1	-6.8%	-3.0	-8.7%	?	1.0%	?
COc1cc(C(=O)OCc2ccc(C#N)cc2)cc(Cl)c1OC	nt	nt	nt	nt	nt	0.2%
Cc1cccc(OCC(=O)Nc2cc(S(=O)(=O)N3CCOCC3)ccc2N2CCCC2)c1C	?	-81.3*	-3.2%	16.4µM*	-0.9%	7.2%
COc1cccc(CNC(=O)c2ccc3c(=O)n4nc(Nc5ccccc5)sc4nc3c2)c1	8.2µM*	nt	nt	?	nt	?
CCOC(=O)N1CCN(C(=O)C(CC(C)C)NS(=O)(=O)c2ccc(C)cc2)CC1 (configuration not stated)	?	26.0	-2.2%	-7.9%	1.0%	0.0%
COc1ccc(/C=C/c2nc(C#N)c(N3CCC(C)CC3)o2)cc1OC	16.4µM*	nt	nt	23.1µM*	nt	-24.1%
O=C1NCCN2CC3(CCN(C(=O)COc4ccc(F)cc4)CC3)CC12 (configuration not stated)	nt	nt	nt	nt	nt	77.4%
COc1ccccc1CN1CCC2(CC1)CCN(C(=O)c1cc(C(F)(F)F)cc(C(F)(F)F)c1)CC2	?	nt	nt	20.6µM*	nt	8.5%[57.4 µM]
CC(C)c1ccc(CNCc2ccco2)cc1	nt	nt	nt	nt	nt	-19.2%
CN(C)CCCN(C(=O)COc1ccc(Cl)cc1)c1nc2ccc(F)cc2s1	-10.7%	-65.1*	-8.0%	-21.4%	-9.4%	?
ClCCn1cnc2c(SCc3ccccc3Cl)ncnc21	?	-66.8*	-20.7%	0.82µM*	?	?
COc1ccc(NC(=O)N2Cc3[nH]cnc3C[C@H]2c2nc(-c3ccccc3)no2)cc1	nt	nt	nt	nt	nt	17.6%[176 µM]
COCC1CCCN(Cc2cn(-c3ccccc3F)nc2-c2cc(C)sc2C)C1 (configuration not stated)	16.4µM*	0.0	9.2%	18.4µM*	0.7%	0.0%
CCOc1cc(/C=C2\CN(C)C/C(=C\c3ccc(O)c(OCC)c3)C2=O)ccc1O	5.17µM*	-105.4*	4.11µM*	2.31µM*	4.61µM*	?
N#Cc1ccccc1S(=O)(=O)N1CCN(C(=O)c2cc(=O)[nH]c3ccccc23)CC1	?	32.1	-6.9%	4.1%	0.3%	-0.2%
O=C(C[C@H]1C[C@H](C(=O)N2CCCCC2)[C@@]2(CCc3ccccc3)c3[nH]c4ccc(Cl)cc4c3CCN2C1=O)NCc1cccc(C(F)(F)F)c1	13µM*	?	7.7%	11.6µM*	0.1%	?
O=C(NCCc1ccccc1)c1ccc2nccn2c1	nt	nt	nt	nt	nt	-19.8%[176 µM]
c1ccc(-c2ccnc3nc(N4CCN(c5ccccc5)CC4)nn23)cc1	18.4µM*	-8.7	-5.8%	20.6µM*	0.8%	-22.6%
Cn1ncn2c(=O)c3c(nc12)-c1ccccc1CC31CCCC1	?	62.7	0.5%	?	-3.5%	-20.4%
COc1cccc(NC(=S)NNC(=O)C(C)n2nc(C)c([N+](=O)[O-])c2C)c1 (configuration not stated)	-5.8%	9.7	-0.9%	0.2%	1.9%	-8.0%
COc1ccc(-c2csc(=Nc3ccccc3)n2CCO)cc1	?	-24.0	-22.2%	?	-23.0%	?
Cc1ccc(CSC2=CS(=O)(=O)c3ccccc3N2)cc1	?	-5.7	-18.5%	?	-19.8%	25.1%
COc1ccc(C(=O)N2CCC3(CC2)CC(Cc2nc(C4CC4)no2)CCO3)c(OC)n1 (configuration not stated)	nt	nt	nt	nt	nt	15.0%
Cn1c(=O)c2c(n3cnnc13)-c1ccccc1CC21CCCC1	?	-12.0	-2.0%	14.6µM*	-3.6%	-7.9%
Oc1ccc(Nc2ncnc3scc(-c4ccccc4)c23)cc1	?	-9.5	-9.4%	8.2µM*	-12.3%	0.7%
SMILES	DT40 TDP1 CPT	IL1B secr inh	HT1080-NT tox	DT40 TDP1 no CPT	HT1080 IDH1KD tx	ALOX12 inh
CCOc1cc(NS(=O)(=O)CC)c(OCC)cc1NC(=O)c1ccco1	?	11.3	0.2%	?	-4.8%	-5.1%
COc1ccc(/C=C/c2cc(C(F)(F)F)[nH]c(=O)n2)cc1OC	-5.7%	-95.7*	-5.8%	-20.6%	-28.3%	8.91µM*
Cc1ccc(-c2nn3c(C)nnc3s2)cc1NC(=O)c1ccc(-c2cccc(Cl)c2)o1	23.1µM*	104.3	?	18.4µM*	?	0.0%
CCn1c(SCC(=O)N2CCC(C)CC2)nnc1-c1ccccc1O	-17.0%	nt	nt	-28.1%	nt	-21.3%
Cc1ccc(N(C(=O)c2ccc(F)cc2)C2C=CS(=O)(=O)C2)cc1Cl (configuration not stated)	nt	nt	nt	nt	nt	-1.1%
c1cncc(OC2CCN(Cc3ccc4c(c3)CN(Cc3ccc5c(c3)OCO5)CCO4)CC2)c1	-12.3%[9.04 µM]	nt	nt	?	nt	8.3%
COc1ccc(CCNC(=O)c2coc(=O)c(Br)c2)cc1	0.651µM*	0.0	?	1.3µM*	?	0.0%
Nc1c(C(=O)Nc2cc(Cl)cc(Cl)c2)sc2nc(-c3ccncc3)ccc12	nt	nt	nt	nt	nt	1.6%
Nc1c(S(=O)(=O)c2cccs2)c2nc3ccccc3nc2n1/N=C/c1cccc(O)c1	13µM*	-79.8*	?	?	20.6µM*	0.0%
CC(C(=O)Nc1ccccc1)N1CCN(c2ccccn2)CC1 (configuration not stated)	-7.9%	2.7	4.5%	7.8%	-0.3%	-10.9%
COc1ccc(NC(=O)CN(C)S(=O)(=O)c2ccc3[nH]c4c(c3c2)CCCC4)cc1OC	?	nt	nt	16.4µM*	nt	-12.1%
CC(C)OC(=O)[C@@H](Cc1ccccc1)N[C@H](/C=C/c1ccccc1)[C@@H](O)Cc1ccccc1	nt	nt	nt	nt	nt	3.0%
O=C(Nc1cccc(Cl)c1N1CCOCC1)c1ccc(Br)o1	10.3µM*	-1.8	-0.7%	10.3µM*	-2.1%	0.0%
N#Cc1ccc(NC(=S)NC(=O)CCc2ccc(S(=O)(=O)N3CCOCC3)cc2)cc1	13µM*	23.1	21.9%	?	-11.6%	-2.9%
COc1cc2c(cc1OC)C(C)N(C(=O)c1ccccc1Br)CC2 (configuration not stated)	nt	nt	nt	nt	nt	5.2%
CC(=O)NCCNC(=O)CCCc1nnc2n(CCC(C)C)c(=O)c3sccc3n12	-5.0%	nt	nt	-1.6%	nt	-12.8%
CCOc1ccccc1CN1[C@@H](c2ccc(OC)cc2)CC(C(=O)OC)(C(=O)OC)[C@H]1c1ccccc1	?	-13.0	4.9%	14.6µM*	-4.7%	-1.4%
